TDP1 cell noCPT – qHTS for Inhibitors of human tyrosyl-DNA phosphodiesterase 1 (TDP1): qHTS in cells in absence of CPT | Potency, µM (doses to about 46.2 µM), actives largely listed as inhibitors | DT40 Tdp1-/- hTDP1 cells, no CPT, ATP luminescence, 48 h | hit rate 15% among 420,000; note: nearly all actives have a fitted effect of over 55% in size
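Camptothecin absent (DMSO only). Human TDP1-complemented DT40 knockout cells, 400 cells/well, 37 °C for minimum 48 hr; ATP measured via CellTiter-Glo, 30 min dark incubation, luminescence.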
TDP1 inh – inhibitors of human tyrosyl-DNA phosphodiesterase TDP1; recombinant TDP1, AlphaScreen DNA substrate cleavage; hit rate 0.28% among 350,000; AID 485290; Potency, µM (series often up to 130 µM), actives largely listed as inhibitors; Q9NUW8; note: nearly all actives have a fitted effect of over 40% in size
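Here, a 5' biotin and 3' phosphotyrosine-FITC DNA oligonucleotide reports Tdp1 activity: intact substrate bridges AlphaScreen beads, while cleavage leaves a 3' phosphate and drops signal. All incubations at room temperature.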
IL-1B inflam inh – inhibitors of inflammasome signaling (IL-1 beta secretion) | THP-1 LPS/ATP IL-1B secretion, AlphaLISA, 16 h; hits give low values | activity change, % at 57.5 µM | hit rate 4.7% among 360,000; in the data active = activity change below about -50%; inconclusive = mostly about -30% to -49%
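Secreted IL-1B measured by AlphaLISA bead assay after 16 h compound exposure of THP-1 cells; compounds (final up to 57.5 uM) added 1 h before LPS (250 ng/mL) and ATP (1.25 mM) stimulation; lower signal means less secretion.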
CtBP-E1A blk – inhibitors of CtBP/E1A interaction; AlphaScreen GST-E1A/His-CtBP binding, 1536-well; hits give low values; activity change, % (concentration not given with the values); hit rate 0.49% among 340,000; in the data active = activity change below about -65%; inconclusive = mostly about -30% to -63%
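AlphaScreen with 125 nM GST-E1A and 125 nM His-CtBP (5X stocks) in Tris pH 8.0, 300 mM NaCl, BSA, Tween 20, TCEP. Compounds preincubated 2 h at 37 deg C, then glutathione donor/nickel acceptor beads added for 1 h at 37 deg C in dark.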
DT40 TDP1 CPT – DT40-hTDP1 cell growth loss with CPT; chicken DT40 Tdp1-/-;hTDP1 cells + 20 nM CPT, ATP luminescence, 48 h; Potency, µM (titrated, usually from 46.2 µM), hits mostly inhibitors; hit rate 12% among 420,000; AID 686979; note: nearly all actives have a fitted effect of over 55% in size
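Chicken DT40 Tdp1-/- cells stably complemented with human TDP1 were seeded at 400 cells/well in medium containing 20 nM camptothecin, exposed to pin-transferred compounds, and grown at 37 °C for at least 48 hr. Viability was read as ATP luminescence.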
Six1-Eya2 blk – inhibitors of human Six1/Eya2 interaction | AlphaScreen GST-Six1/His-Eya2 binding, biochemical; hits give low values | activity change, % (no concentration beside the values) | hit rate 0.56% among 360,000 | AID 651725; in the data active = activity change below about -65%; inconclusive = mostly about -30% to -63%
Target sequence (O00167 whole entry, looked up): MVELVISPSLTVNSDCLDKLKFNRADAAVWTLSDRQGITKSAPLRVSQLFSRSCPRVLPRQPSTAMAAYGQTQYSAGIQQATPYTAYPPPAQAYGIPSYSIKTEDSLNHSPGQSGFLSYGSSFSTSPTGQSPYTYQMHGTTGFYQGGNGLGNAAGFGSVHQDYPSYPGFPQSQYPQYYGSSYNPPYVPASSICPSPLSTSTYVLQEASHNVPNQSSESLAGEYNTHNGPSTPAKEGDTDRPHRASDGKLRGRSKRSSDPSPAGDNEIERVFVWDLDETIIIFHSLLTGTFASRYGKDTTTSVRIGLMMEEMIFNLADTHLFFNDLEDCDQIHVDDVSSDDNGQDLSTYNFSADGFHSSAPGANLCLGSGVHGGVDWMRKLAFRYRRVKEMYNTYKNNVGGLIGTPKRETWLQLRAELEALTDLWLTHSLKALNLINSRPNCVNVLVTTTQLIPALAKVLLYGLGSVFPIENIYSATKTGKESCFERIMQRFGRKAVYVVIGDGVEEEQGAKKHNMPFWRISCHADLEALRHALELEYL
Target sequence (Q15475 whole entry, looked up): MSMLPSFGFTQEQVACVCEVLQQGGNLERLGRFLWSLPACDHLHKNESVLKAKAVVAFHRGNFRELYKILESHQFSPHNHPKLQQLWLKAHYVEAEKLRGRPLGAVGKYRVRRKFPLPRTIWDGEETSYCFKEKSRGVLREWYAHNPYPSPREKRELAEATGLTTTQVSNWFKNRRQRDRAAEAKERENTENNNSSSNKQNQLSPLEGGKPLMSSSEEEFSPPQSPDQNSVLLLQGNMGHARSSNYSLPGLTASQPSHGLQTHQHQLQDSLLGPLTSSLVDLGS
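Compounds are tested against tagged Six1 and Eya2 proteins bridged by glutathione donor and nickel acceptor beads; after a one-hour incubation at 37 °C without light, AlphaScreen emission is recorded.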
Of the large screens only hits and unclear results are named; the others gave an inactive call. In the library only some 18% were active in any assay of this set; here they are far more common. Unless noted, calls come from the whole dose curve; as a rule, active = well fitted curve in the direction sought with a large enough effect; inconclusive = small, poorly fitted or top-dose-only effect, or another doubt; inactive = no such curve, though single readings can be large; an effect the other way counts as inactive or inconclusive.

Cc1ccc2c(CC(=O)NNC(=O)c3ccccc3O)coc2c1	TDP1 cell noCPT 25.9µM, DT40 TDP1 CPT inconclusive
COc1cc2ccccc2cc1C(=O)Nc1ccccc1N1CCN(S(C)(=O)=O)CC1	TDP1 cell noCPT 21µM, DT40 TDP1 CPT 21µM
CCOP(=O)(c1ccc(N(C)C)cc1)C(O)c1c(Cl)cccc1Cl (stereo not drawn)	none
COc1ccc(Nc2nc(-c3sc(NC(C)=O)nc3C)cs2)cc1	none (no result: TDP1 cell noCPT, IL-1B inflam inh, CtBP-E1A blk, DT40 TDP1 CPT, Six1-Eya2 blk)
COc1ccc(NC(=O)Cc2nnc(SCC(=O)NC3CCCCC3)n2C)cc1	none
Cc1ccc(C(C(=O)NCc2ccccc2)N(Cc2cccs2)C(=O)c2ccc3c(c2)OCCO3)cc1 (stereo not drawn)	TDP1 cell noCPT 3.66µM, DT40 TDP1 CPT 9.2µM
COC(=O)c1c(NC(=O)c2ccc(S(=O)(=O)N3CCOCC3)cc2)sc2c1CCN(C)C2	TDP1 cell noCPT inconclusive, IL-1B inflam inh -74.6, DT40 TDP1 CPT inconclusive
Cc1cc(NC(=O)CSc2nc3cc(C(=O)NCCCOC(C)C)ccc3c(=O)n2Cc2ccco2)no1	TDP1 cell noCPT inconclusive, DT40 TDP1 CPT 18.4µM
Cc1ccc(NC(=O)c2noc3c2CC(C(C)(C)C)CC3)cc1 (stereo not drawn)	TDP1 cell noCPT 23µM, DT40 TDP1 CPT inconclusive
Nc1nc(COc2ccc(Cl)cc2)cs1	none
CC1CCCN(C(=O)c2ccc3nc[nH]c3c2)C1 (stereo not drawn)	none
Cc1cccc(NC(=S)N(CCN(C)C)Cc2cc3cccc(C)c3[nH]c2=O)c1	TDP1 cell noCPT 6.5µM, IL-1B inflam inh inconclusive, DT40 TDP1 CPT inconclusive
COc1ccc(NC(=O)c2cc3c(Cl)nc4ccccc4c3s2)cc1OC	TDP1 cell noCPT 20.6µM, DT40 TDP1 CPT inconclusive
Cc1ccc(OCC(=O)c2ccc3c(c2)CCCC3)cc1C	TDP1 cell noCPT inconclusive, DT40 TDP1 CPT inconclusive
CCc1nc2ccc(C(=O)Nc3cccc(OCC(=O)N(C)C)c3)cn2c1N(C)Cc1ccc(N(C)C)cc1	TDP1 cell noCPT inconclusive, DT40 TDP1 CPT inconclusive (no result: TDP1 inh)
Cc1cc(C)c(NC(=O)C2C(=O)Nc3ccccc3C(=O)N2C(C)(C)C)c(C)c1 (stereo not drawn)	none (no result: TDP1 inh)
Cc1ccc(/C=C/C(=O)N2CC(C)CC(C)C2)o1 (stereo not drawn)	TDP1 cell noCPT 3.3µM, IL-1B inflam inh inconclusive, DT40 TDP1 CPT 1.5µM
c1ccc2c(c1)NCC1CCCN21 (stereo not drawn)	TDP1 cell noCPT 16µM, DT40 TDP1 CPT 21µM (no result: TDP1 inh)
O=C(CO/N=C/c1ccccc1OC(F)F)N1CCc2ccccc21	none
CCCc1cc2c(=O)c(-c3ccc4c(c3)OCCO4)coc2cc1OC(=O)c1ccco1	TDP1 cell noCPT inconclusive, DT40 TDP1 CPT inconclusive
O=C(COc1ccc(Cl)cc1Br)Nc1ccccc1N1CCCC1	TDP1 cell noCPT inconclusive, DT40 TDP1 CPT 21µM (no result: TDP1 inh)
CCC(CC)C(=O)Nc1cccc(C(=O)Nc2ccc(S(N)(=O)=O)cc2)c1	none
COc1ccc2cc(CN(CC3CCCO3)C(=O)Nc3ccccc3OC)c(=O)[nH]c2c1 (stereo not drawn)	TDP1 cell noCPT 4.6µM, DT40 TDP1 CPT 4.1µM
Cc1cccc(NC(=O)CSCC(=O)Nc2cccc(S(=O)(=O)N3CCCCCC3)c2)c1	TDP1 cell noCPT inconclusive
O[C@@H]1CN(C2CCN(Cc3ccccc3)CC2)CC[C@H]1N1CCCCCC1	TDP1 cell noCPT inconclusive, DT40 TDP1 CPT inconclusive (no result: TDP1 inh)
O=C(CSc1nc2ccccc2c(=O)n1NC(=O)Cc1ccccc1)NCc1ccco1	none
CCOc1ccc(CCNC(=O)c2nn(C)c3c2CSc2ccc(C)cc2-3)cc1OCC	TDP1 cell noCPT 13µM, DT40 TDP1 CPT inconclusive (no result: IL-1B inflam inh, CtBP-E1A blk, Six1-Eya2 blk)
Cc1ccc(CN2CCC(c3nc4ccc(Cl)cc4[nH]3)CC2)cc1	TDP1 cell noCPT 16.4µM, DT40 TDP1 CPT 16.4µM (no result: IL-1B inflam inh)
C=CCC[C@H](Cc1ccc(F)cc1)C(=O)OC[C@@H](Cc1c[nH]c2ccccc12)NC(=O)[C@H](CC=C)CC(=O)N(CCO)Cc1ccccc1	TDP1 cell noCPT inconclusive, IL-1B inflam inh inconclusive, DT40 TDP1 CPT 18.4µM
O=C1OCCC1Sc1nnnn1-c1ccccc1 (stereo not drawn)	none
O=C(CC12CC3CC(CC(C3)C1)C2)NCC(=O)OCc1cc(=O)oc2ccc3ccccc3c12	TDP1 cell noCPT 18.4µM, DT40 TDP1 CPT inconclusive
CCC(CC)c1nnc(NC(=O)Cc2c[nH]c3ccccc23)s1	TDP1 cell noCPT 23µM, DT40 TDP1 CPT 26µM (no result: TDP1 inh)
O=C(Nc1ccc(Cl)cc1)Nc1csc([N+](=O)[O-])c1	TDP1 cell noCPT 9.2µM, DT40 TDP1 CPT 18.4µM (no result: TDP1 inh, IL-1B inflam inh)
COCC1CCN(C(=O)C2CCC(=O)N(CCc3cccc(F)c3)C2)CC1 (stereo not drawn)	none
COc1ccc(SC[C@H](C)CN2CC[C@H](NC(=O)OCc3ccccc3)CCC2=O)cc1	TDP1 cell noCPT 23µM, DT40 TDP1 CPT inconclusive
Cc1cccc2c(C(O)c3cn(C)c4ccccc34)c[nH]c12 (stereo not drawn)	TDP1 cell noCPT 16µM, DT40 TDP1 CPT 11µM (no result: TDP1 inh, IL-1B inflam inh, CtBP-E1A blk, Six1-Eya2 blk)
COC(=O)/C(=C/c1ccco1)NC(=O)c1ccccc1	none
COc1cc(Cl)c(NS(=O)(=O)c2cc(-c3cc(C)no3)ccc2OC)c(OC)c1	TDP1 cell noCPT inconclusive, DT40 TDP1 CPT inconclusive (no result: IL-1B inflam inh, CtBP-E1A blk, Six1-Eya2 blk)
